According to PubChem BioAssay (NCI):
Values joined by “and” are separate entries in the source; they are usually repeats but may differ in a detail not shown here. Equal entries are not always repeated. The panel holds about 83,000 compounds, 20% with a hit somewhere; the sample as a whole holds those more often.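 Cells were grown in 96-well plates and exposed to the test compound at a single concentration for 48 hours; results are reported as percent growth, with values below 10 considered active.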 A number with no mark means an inactive call. Active and inactive are the calls of the source.

Test system: HL-60(TB) leukemia
Assay: NCI-60 one-dose screen, 48 h (100 = growth as untreated, 0 = no growth, -100 = all killed)
Details: 10 µM unless noted

Row | Structure (SMILES) | growth
1 | CCOC(=O)C(=Cc1cccc(Br)c1)C(=O)OCC | -6.91% (active)
2 | Cc1[nH]c2ncnc(Oc3ccc(NC(=O)Nc4ccc(Cl)c(C(F)(F)F)c4)cc3)c2c1C | 65.6%
3 | O=C(/C=C/CN1CCOCC1)Nc1cc2c(Nc3ccc(F)c(Cl)c3F)ncnc2cc1OCCOC(F)F | 76.9%
4 | COc1ccc(NC(=O)CSc2nc(C)c(C(C)=O)n2-c2ccc(Cl)cc2)cc1 | 103%
5 | C#CCn1c(-c2cccc(OCCCCl)c2)nc2c1c(=O)n(C)c(=O)n2C | -15.7% (active)
6 | Clc1ccc2c(NCCNc3nc(N4CCCCC4)nc4ccccc34)ccnc2c1 | -61.2% (active)
7 | CCc1cnn2c(NCc3ccc[n+]([O-])c3)cc(N3CCCC[C@H]3CCO)nc12 | -43.2% (active)
8 | COC(=O)/C=C/c1cc(OC)c2c(c1)[C@@H](C(=O)OC)[C@H](c1ccc(OC)c(OC)c1)O2 | -13.3% (active)
9 | c1ccc(CNc2c3ccccc3nc3ccccc23)cc1 | 43.8%
10 | Cc1ccc(-c2nc3nc(-c4ccccc4)nc(N4CCNCC4)c3o2)cc1 | -68.4% (active)
11 | O=C(O)c1cccc(Br)c1 | 104% and 98.8%
12 | O=C(Nc1ccc2cc3ccc(NC(=O)N4CCCCCC4)cc3nc2c1)N1CCCCCC1 | -49.6% (active)
13 | CC(=O)Nc1ccc2cc3ccc(NC(C)=O)cc3nc2c1 | 131% and 96.4%
14 | CC(C)=CCc1cc2c(cc1O)C1=C(C(=O)C3=C(NCCS3(=O)=O)C1=O)C(C=C(C)C)O2 (stereo not given) | -35.2% (active)
15 | COc1ccc(Nc2ncccc2C(=O)NCc2cn(Cc3cccc(Oc4ccccc4)c3)nn2)c(OC)c1 | 18.9%
16 | COc1cc(-c2nc3sc4c(c3c(=O)[nH]2)CCCCCC4)cc(OC)c1OC | -19.3% (active)
17 | O=C1Nc2ccc(Br)cc2/C1=N/c1nc(-c2ccccc2)cs1 | 73.1%
18 | Cn1c(I)c(C#C[Si](C)(C)C)c(=O)n(C(=O)c2ccccc2)c1=O | -59% (active)
19 | COc1ccc(C2c3sc4c(F)cccc4c3Oc3nc[nH]c(=O)c32)cc1 (stereo not given) | -44.6% (active)
20 | c1ccc(-c2ccc3ccccc3c2)cc1 | 109%

Row | Structure (SMILES) | growth
21 | C/C(=N/NC(N)=S)c1ccc(C)cc1 | 92%
22 | C=C1CCC2C3(C)COC(c4ccc(N(C)C)cc4)OC3CCC2(C)C1C/C=C1/C(=O)OCC1O (stereo not given) | 15.3%
23 | CCOC(=O)C1=C(C)NC(C)=C(C(=O)OCC)C1 | 110% and 102%
24 | O=C(/C=C/c1cccc(Cl)c1)OCc1ccc2cc1OCC#C/C=C\C#CCO2 | 81.8%
25 | COc1ccc(C2=NN(C(C)=O)C(c3cc(OC)c(OC)c(OC)c3)C2)cc1 (stereo not given) | 95.2%
26 | Cc1[nH]c2ccc(F)cc2c1CCNC(=O)C1CCN(C(=O)c2ccccc2)C1 (stereo not given) | 107% [25 µM]
27 | CCOc1nc(-c2ccccc2)cc2c(O)c(C(=O)N/N=C/c3ccccc3O)[nH]c(=O)c12 | 133%
28 | O=C(CCc1ccc(O)cc1)N/N=C/c1cc(Br)ccc1O | -6.29% (active)
29 | Cn1c(=O)c2[nH]c(N/N=C/c3ccccc3Br)nc2n(C)c1=O | 106%
30 | CCOc1ccc2nc3ccc(Cl)cc3nc2c1 | 63.7%
31 | CCCCCCCCCCCC[N+]1(CCCCCCCCCCCC)CCCC(C)C1 (stereo not given) | -79.5% (active)
32 | COc1cccc(-c2nc3occn3c2-c2ccnc(NCCCNS(=O)(=O)c3cccc(F)c3)n2)c1 | 112%
33 | COc1ccc(-n2c(C)nc3c(c(C)nn3-c3ccccc3)c2=O)cc1 | -18.3% (active)
34 | CC(=O)Nc1c(I)c(NC(C)=O)c(I)c(C(=O)O)c1I | 92.4% and 95.8%
35 | COc1ccc2c(c1)C(C)Cc1c(N(C)C)ncnc1N2C (stereo not given) | -4.85% (active)
36 | NNC(=O)c1ccc(C(=O)NN)cc1 | 124%
37 | COC(c1ccc2c(c1)OCO2)C(C)Br (stereo not given) | 94.7%
38 | O=c1oc2ccc(Cl)cc2c(=O)n1-c1cc(C(F)(F)F)cc(C(F)(F)F)c1 | -20.6% (active)
39 | O=C1CC23OC4ON=C(Br)C4C2C(O)c2ccccc2N13 (stereo not given) | 102%
40 | COC(=O)CNC(=O)[C@H](Cc1ccccc1)NCc1ccncc1 | 88.6%
